# Assay outcomes: PubChem, National Center for Advancing Translational Sciences (NCATS)
# Shown are actives, neighbours in structure and some others; about 11% of the full set was active somewhere.
# PNC inhibitor: inhibitors of perinucleolar compartment assembly | PC3M PTB-GFP, PNC prevalence imaging, 16 h; stronger effect = lower value | activity change (PNC), negative = inhibition, % at 10 µM | 3.1% of 140,000 active | AID 2417;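 active = readout at or below -70, meaning at least 70% loss of cells showing the perinucleolar compartment, a nuclear body marking cancer cells; inconclusive = readout between -30 and a set limit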;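 also: plate controls were DMSO wells for no effect and camptothecin positive control wells for full effect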
#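 Compounds are pinned in duplicate onto adhered PC3M cells stably expressing GFP-tagged PTB and incubated 16 h at 37 C. Cells are then fixed, nuclei stained with Hoechst, and PNC-positive cells counted.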
# HttQ103 aggreg: inhibitors of mutant huntingtin aggregate formation in PC12 cells | PC12 HttQ103-GFP aggregates, Acumen cytometry, 40 h | Potency, µM (top dose mostly 46.1 µM), without a hit: top-dose activity change, negative = inhibition, usual class: inhibitors | 1.1% of 220,000 active | AID 1688; active = well fitted curve in the direction sought with a large enough effect; inconclusive = small, poorly fitted or top-dose-only effect, or another doubt; inactive = no such curve, though single readings can be large; an effect the other way counts as inactive or inconclusive; also: potency is read from the fitted curve at half-maximal effect; % is scaled to controls: 0 for no effect and ±100 for the full control effect; nearly all actives have a fitted effect of over 60% in size
#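 Using laser scanning cytometry, GFP-positive aggregates were counted after lysis of PC12 cells induced with 100 nM tebufenozide to express HTT exon 1 Q103–GFP. Compounds were tested in titration.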
# RGS12 GoLoco inh: inhibitors of human Gai1-RGS12 GoLoco interaction (red fluorophore); Potency, µM (series often up to 61.6 µM), inactives show at the top dose activity, negative = inhibition, hits mostly inhibitors; Gai1:RGS12 GoLoco peptide FP, rhodamine, 10 min; 0.44% of 230,000 active; P63096; active = well fitted inhibition curve with a large enough effect, not every such curve was filed as active; inactive = no such curve, though single readings can be large or run the other way; also: potency is read from the fitted curve at half-maximal effect; % is scaled to controls: 0 for no effect and ±100 for the full control effect; nearly all actives have a fitted effect of over 30% in size
# Target sequence (P63096 whole entry, looked up): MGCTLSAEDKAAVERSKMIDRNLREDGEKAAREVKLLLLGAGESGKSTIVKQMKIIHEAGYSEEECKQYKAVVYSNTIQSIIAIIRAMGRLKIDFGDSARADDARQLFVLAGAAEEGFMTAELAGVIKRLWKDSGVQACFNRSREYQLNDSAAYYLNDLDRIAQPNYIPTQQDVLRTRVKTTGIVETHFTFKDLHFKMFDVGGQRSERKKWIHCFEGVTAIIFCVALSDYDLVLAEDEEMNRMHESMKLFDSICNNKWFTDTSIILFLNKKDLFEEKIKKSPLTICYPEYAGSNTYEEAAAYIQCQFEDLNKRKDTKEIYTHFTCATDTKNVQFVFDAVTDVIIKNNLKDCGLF
# HPGD inh: blocks human HPGD enzyme activity | P15428 | purified HPGD, NADH fluorescence kinetic, PGE2 substrate | Potency, µM, without a hit: at the highest dose activity change, negative = inhibition, actives largely listed as inhibitors | 4.3% of 150,000 active; also: potency is read from the fitted curve at half-maximal effect; % is scaled to controls: 0 for no effect and ±100 for the full control effect
# Target sequence (P15428 whole entry, looked up): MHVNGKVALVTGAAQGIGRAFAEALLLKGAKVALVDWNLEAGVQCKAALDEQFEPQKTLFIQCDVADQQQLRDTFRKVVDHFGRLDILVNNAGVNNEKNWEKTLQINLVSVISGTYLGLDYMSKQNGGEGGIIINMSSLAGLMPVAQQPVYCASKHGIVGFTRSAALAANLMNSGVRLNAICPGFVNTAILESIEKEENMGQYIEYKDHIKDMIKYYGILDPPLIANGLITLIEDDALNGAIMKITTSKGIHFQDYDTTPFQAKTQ
#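 20 nM HPGD preincubated 15 min at room temperature with compound in 50 mM Tris-HCl pH 8, 0.01% Tween 20. Started with 1 mM NAD+ and 30 uM prostaglandin E2; NADH fluorescence (360/450 nm) read 5 times over 30-s intervals, last minus first.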
# ALDH1A1 block: ALDH1A1 (human) enzyme inhibition; P00352; Purified ALDH1A1, NADH fluorescence, propionaldehyde substrate; Potency, µM (doses to about 75.3 µM), inactives show top-dose activity, negative = inhibition, hits mostly inhibitors; 7.3% of 220,000 active; AID 1030;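 also: potency is read from the fitted curve at half-maximal effect; plate controls were no enzyme wells and a reference inhibitor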
# HTT cytoprotect: cytoprotection in Huntington HTT-Q103 PC12 cell model; PC12 HTT-Q103 induced, cytoprotection, ATP luminescence, 40 h; 0.14% of 230,000 active; Potency, µM (series often up to 56.4 µM), without a hit: cytoprotection (ATP increase), most hits filed as activators; active = well fitted curve in the direction sought with a large enough effect; inconclusive = small, poorly fitted or top-dose-only effect, or another doubt; inactive = no such curve, though single readings can be large; an effect the other way counts as inactive or inconclusive; also: potency is read from the fitted curve at half-maximal effect; % of control where 0% means no effect; nearly all actives have a fitted effect of over 45% in size
#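 Huntington model: PC12 line, ecdysone-inducible HTTQ103 exon1–GFP, tebufenozide 100 nM. Test articles in a dose series. Endpoint luminescence from cellular ATP.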
# Active calls of the source: *; ? = inconclusive; / = not tested or not shown; ! = repeats disagree; [ ] = another dose, or the depositor's remark. Unless noted, calls follow the shape of the dose curve; as a rule, active = well fitted inhibition curve with a large enough effect (not every such curve was filed as active); inconclusive = small, poorly fitted or top-dose-only effect, or another doubt; inactive = no such curve, though single readings can be large or run the other way.
SMILES,PNC inhibitor,HttQ103 aggreg,RGS12 GoLoco inh,HPGD inh,ALDH1A1 block,HTT cytoprotect
Cc1ccc2c(c1)sc[n+]2Cc1ccccc1,6,1%,4%,20µM*,?,24%
Nc1nc2ccccc2n1C(=O)c1ccccc1,/,-6%[9.22 µM],12%,/,3%,-69%[10 µM]
CCCn1c(=O)c2[nH]c(-c3ccccc3)nc2n(CCC)c1=O,/,/,5%,-20%,-10%,-28%
Cc1ccc(N(CCC#N)C(=O)CCl)cc1C,?,-2%,9%,-4%,0.35µM*,-22%[10 µM]
COCCOC(=O)C1=C(C)NC(=O)NC1c1ccc(-c2cc(Cl)ccc2Cl)o1 (stereo not given),/,-1%[9.22 µM],26%,/,3.2µM*,-10%[10 µM]
NNC(=O)c1ccc2ccccc2n1,/,-25%,5%,/,7.9µM*,-54%
Cc1cc2cc(CN(Cc3ccc4c(c3)OCO4)C(=O)c3cnccn3)c3nnnn3c2cc1C,0,8%,6%,-18%,14µM*,-31%
Cc1cccc(NS(=O)(=O)c2ccc(C)c(C(=O)OCC(=O)Nc3cc(C)on3)c2)c1,-100*,19%,5%,-17%,?,-23%[10 µM]
CCCCCCCCNc1nc(Cl)nc(NCc2ccco2)n1,4,-22%,23%,-5%,8%,0%[10 µM]
O=C(Cn1c(=O)n(Cc2ccco2)c(=O)c2c3c(sc21)CCCC3)Nc1ccccc1,9,-8%,-1%,-11%,?,-14%[0.074 µM]
CCSC1=N/C(=C\c2ccc(-c3ccccc3[N+](=O)[O-])o2)C(=O)S1,59,16%,-8%,-19%,0.32µM*,-14%
O=C(Nc1nc2ccc(Cl)cc2s1)[C@@H]1CCCN1C(=O)c1cccs1,-15,?,53%,?,25µM*,16%[10 µM]
COc1ccc(C(=O)NNC(=O)c2ccccc2[N+](=O)[O-])cc1,-89*,22%,1%,1%,8%,-32%[10 µM]
CCCNC(=O)/C=C/c1ccc(C(C)C)cc1,27,-9%,2%,-20%,?,/
COc1ccccc1NC(=O)CCC(=O)c1ccc(-c2ccccc2)cc1,-9,7%,-33%,18µM*,-7%,13%[10 µM]
COc1ccccc1CCc1nnc(CCC(=O)NC(C)Cc2cccnc2)o1 (stereo not given),/,0%[9.22 µM],40%,/,-2%,10%[10 µM]
Cc1cc(S(=O)(=O)NCc2cccnc2)ccc1-n1cnnn1,24,-9%,-2%,-2%,10%,28%
COc1cc(-c2coc3cc(OCc4ccccc4)c(OC)c(O)c3c2=O)cc(O)c1OC,/,/,1%,?,?,-124%
CN(C)c1ccc(C(C#N)c2ccc(Cl)cc2)nn1 (stereo not given),/,0%,-3%,/,-7%,16%[10 µM]
CSc1ccccc1NC(=O)c1cc2ncc(Br)cn2n1,/,2%,1%,/,?,-28%
CCOc1ccc(CNc2ccc(N3CCCC3)cc2)cc1,14,-16%,-14%,-2%,7.9µM*,-5%[0.074 µM]
COc1ccc(OC(=O)c2cnc3n(c2=O)CCS3)cc1,/,-7%[9.22 µM],-2%,/,4%,22%[10 µM]
CCOc1cc(C=O)ccc1OCC(N)=O,/,1%[9.22 µM],5%,/,11µM*,-2%[10 µM]
O=c1nc2n(c3sc4c(c13)CCC4)Cc1ccccc1-2,/,/,/,/,/,-14%[10 µM]
COc1ccc(NCc2nnc(SCC(=O)Nc3ccccc3)n2C)cc1,/,8%,42%,/,5%,-44%
SMILES,PNC inhibitor,HttQ103 aggreg,RGS12 GoLoco inh,HPGD inh,ALDH1A1 block,HTT cytoprotect
CCn1c(-c2ccc(-c3ccccc3)cc2)c[nH]c1=S,-5,-17%,6%,?,?,-29%
CCCCCCC1/C(=N/O)CCC1C(=O)OC (stereo not given),4,4µM*,3%,-1%,3%,10%
Cc1cc(C)n2nc(SCC(=O)c3cc(C)n(CC4CCCO4)c3C)nc2n1 (stereo not given),/,?,8%,/,?,-95%
O=C(Nc1ccc(F)cc1)Nc1nnc(-c2ccncc2)s1,-2,11µM*,16%,-7%,15%,-16%
CC(=O)OCC(=O)Nc1ccc([N+](=O)[O-])cc1Cl,/,-10%,-3%,/,8%,-27%
Cc1ccc(N(CN2C(=O)c3ccccc3C2=O)C(=O)c2ccc([N+](=O)[O-])cc2[N+](=O)[O-])cc1,-30,-22%,8%,-6%,-9%,0%[10 µM]
O=C(CNC(=O)c1ccc2c(c1)OCCO2)N/N=C/c1ccc(O)cc1O,-5,-26%,7%,-27%,-6%,16%[10 µM]
COCC(=O)Nc1nnc(C2CCCCC2)s1,?,-12%,-7%,-14%,?,-19%
COc1ccc(C(O)C(CN2CCOCC2)c2ccccc2)cc1 (stereo not given),-25,21%,-4%,-5%,1%,/
CCN1CCC[C@@H]1CNC(=O)c1c(OC)ccc(I)c1O,/,/,/,/,/,-5%[1.9 µM]
CSc1nc(/C=C2\C=Nc3ccccc32)c(O)n1C,-25,13%,9%,35µM*,-5%,3%[10 µM]
Cc1ccc(S(=O)(=O)CCC(=O)OCc2ccc(Cl)c(Cl)c2)cc1,-112*,-12%,14%,-14%,?,1%[10 µM]
O=C1C(Cl)=C(NCC2CCCO2)C(=O)N1c1ccccc1 (stereo not given),8,?,/,/,5%,1%[10 µM]
Oc1ccc(N2CCN(c3ncnc4sc(-c5ccccc5)cc34)CC2)cc1,/,?,-5%,/,25µM*,/
Cc1cccc(N2C(=O)c3cccc4c(N(C)CCO)ccc(c34)C2=O)c1,14,?,25µM*,?,?,-21%[10 µM]
Cc1ccc(N2C(=O)c3ccccc3C2Nc2ccc(S(=O)(=O)N3CCCCC3)cc2)nc1 (stereo not given),-19,-19%,8%,-2%,14µM*,-24%
CCC1=C2CC[C@H]3C(=O)NC(=O)[C@H]3[C@H]2[C@@]2(C)C(=NCC3CC3)OC(=O)N2C1=O,/,/,-11%,-10%,5%,-19%
COc1cc(C2CC(=O)N3CN(c4ccccc4C)CSC3=C2C#N)cc(OC)c1OC (stereo not given),8,13%,-33%,28µM*,2.8µM*,-7%
Cn1c(NC(=O)/C=C/c2ccco2)cc(=O)n(C)c1=O,-121*,10%,0%,-7%,?,24%[10 µM]
